{"source": "PubChem BioAssay (Tox21)", "note": "Records with an inconclusive call do not appear. Where a call stands in place of a potency, no number is given. The source made the active and inactive calls. The call rests on the fitted dose curve; in most records, active means well fitted activation curve with a large enough effect in the repeat runs; inconclusive means weak or mixed curves; inactive means flat fitted curve, though single readings scatter. Potency means the concentration at half of the fitted maximal effect.", "data": [{"experiment": "A CellTox Green Cytotoxicity Assay to monitor cytotoxicity in HEK293 cells - 16 hour (AID 1224888); further: nearly all actives have a fitted effect of over 35% in size", "conditions": "CellTox Green fluorescence; series mostly up to 76.8 µM", "text": "National Center for Advancing Translational Sciences [NCATS]\nNIH Chemical Genomics Center [NCGC]\nU.S. Environmental Protection Agency [EPA]\nNational Institutes of Environmental Health Sciences [NIEHS]\nNational Toxicology Program [NTP]\nCell-based models are critical for drug discovery. Determining the natural cytotoxic effects resulting from test compounds is an essential research activity. A CellTox Green Cytotoxicity Assay to monitor cytotoxicity in real time of continues cell culture during 40 hours of the compound treatment was used to screen Tox21 10K library compounds in Hek293 cells. CellTox Green Cytotoxicity Assay is a nonlytic, homogeneous, biofluorescent method to measure cytotoxicity in cell culture after experimental manipulation. The assay system uses a proprietary asymmetric cyanine dye that is excluded from viable cells but preferentially stains the dead cell's DNA. […] Viable cells produce no appreciable increases in fluorescence. Therefore, the fluorescence signal produced by the binding interaction with dead cell DNA is proportional to cytotoxicity.\nThe mixture of Hek293 cell suspension and reagents were dispensed at 600cells/6 ul/well in 1536-well tissue culture treated black solid bottom plates using a Multidrop dispenser. After the assay plates were incubated at a 37 C/5% CO2 incubator for 5 hours, 23 nL of compounds dissolved in DMSO, positive and negative controls was transferred to the assay plate by a pintool work station. The plates were incubated at 37 C for 40 hours. The fluorescence intensity were measured at 0h, 8h, 16h, 24h, 32h and 40h time points using ViewLux plate reader during compound treatment.", "values": [{"smiles": "ONc1ccccc1", "Potency": "inactive"}, {"smiles": "C=CCCCC", "Potency": "inactive"}, {"smiles": "CC(C)Nc1ccccc1", "Potency": "inactive"}, {"smiles": "CC(=O)OC(C)=O", "Potency": "inactive"}, {"smiles": "C=CC/C=C/C", "Potency": "inactive"}, {"smiles": "CC1(C)Oc2ccc(C#N)cc2[C@@H](N2CCCC2=O)[C@@H]1O", "Potency": "inactive"}, {"smiles": "CC(=O)CC(=O)Nc1ccc(C)cc1C", "Potency": "inactive"}, {"smiles": "CC1(C)O[C@H]2CC(=O)OC[C@]23[C@H]2CC[C@@]4(C)[C@H](c5ccoc5)OC(=O)[C@H]5O[C@]54[C@]2(C)C(=O)C[C@@H]13", "Potency": "inactive"}, {"smiles": "CC(C)[C@H]1CC[C@H](C)C[C@@H]1O", "Potency": "inactive"}, {"smiles": "CC1=C(C(=O)O)N2C(=O)[C@@H](NC(=O)[C@H](N)c3ccccc3)[C@H]2SC1", "Potency": "inactive"}, {"smiles": "CN(C)C(C)(C)CO", "Potency": "inactive"}, {"smiles": "CCCC(=O)OC/C=C(\\C)CCC=C(C)C", "Potency": "54.9 µM (active)"}, {"smiles": "CC(=O)O[C@H]1C[C@@H]2CC[C@@]1(C)C2(C)C", "Potency": "inactive"}, {"smiles": "C[C@]12CCC(=O)C=C1CC[C@H]1[C@@H]3CC[C@](O)(C(=O)CO)[C@@]3(C)C[C@H](O)[C@@]12F", "Potency": "inactive"}, {"smiles": "CCN1CCCC1CN", "note": "(stereo not given)", "Potency": "inactive"}, {"smiles": "CC/C(C)=N\\O[Si](C)(O/N=C(\\C)CC)O/N=C(\\C)CC", "Potency": "inactive"}, {"smiles": "O=C1CCC(=O)N1Cl", "Potency": "inactive"}, {"smiles": "Cc1ccnc(N)c1", "Potency": "inactive"}, {"smiles": "CO/N=C(/C(=O)N[C@@H]1C(=O)N2C(C(=O)[O-])=C(C[n+]3ccn4ncccc43)CS[C@H]12)c1nsc(N)n1", "Potency": "inactive"}, {"smiles": "O=NN(CCCl)C(=O)NC1CCCCC1", "Potency": "inactive"}, {"smiles": "CC(=O)CCC1=C(C)CCCC1(C)C", "Potency": "inactive"}, {"smiles": "CCC(C(=O)OCCN1CCOC(c2ccccc2)C1C)c1ccccc1", "note": "(stereo not given)", "Potency": "inactive"}, {"smiles": "CCOC(=O)CC1(C)OCC(C)O1", "note": "(stereo not given)", "Potency": "inactive"}, {"smiles": "CC1=NN(c2ccc(S(=O)(=O)O)cc2)C(=O)C1", "Potency": "inactive"}, {"smiles": "CC(C)NC(=O)c1ccc(C=O)cc1", "Potency": "inactive"}, {"smiles": "CC(=O)OCC(=O)Nc1cc(C#N)cc(NC(=O)COC(C)=O)c1Cl", "Potency": "inactive"}, {"smiles": "C=CCCCCCCCC", "Potency": "inactive"}, {"smiles": "Nc1nc(-c2ccccc2)c(Br)c(=O)[nH]1", "Potency": "inactive"}, {"smiles": "C=C(C)C1CC=C(C)C(=O)C1", "note": "(stereo not given)", "Potency": "inactive"}, {"smiles": "C[C@@H](O)C(=O)O", "Potency": "inactive"}, {"smiles": "CCOCCOCC", "Potency": "inactive"}, {"smiles": "OCC1(CO)COCOC1", "Potency": "inactive"}, {"smiles": "Cc1ccc(C)c([N+](=O)[O-])c1", "Potency": "inactive"}, {"smiles": "O=C[O][Al]([O]C=O)[O]C=O", "Potency": "inactive"}, {"smiles": "C=CC(=O)CCCCC", "Potency": "inactive"}, {"smiles": "C[Si]1(C)O[Si](C)(C)O[Si](C)(C)O[Si](C)(C)O[Si](C)(C)O1", "Potency": "inactive"}, {"smiles": "[O-][n+]1cccc(/C(Cl)=N/OC[C@@H](O)CN2CCCCC2)c1", "Potency": "inactive"}, {"smiles": "CC(C)Cn1cnc2c1c(=O)n(C)c(=O)n2C", "Potency": "inactive"}, {"smiles": "C/C=C(\\C)C(C)=O", "Potency": "inactive"}, {"smiles": "Cc1cccc(Cl)c1", "Potency": "inactive"}]}]}
